This passage reports growth results from PubChem BioAssay (NCI).

This is part of a sample that, as a whole, favours compounds with a hit. Of some 83,000 tested, about 20% had one in any assay.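 Single-dose data. Exposure time 48 hours. Values below 10 considered active.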 A number with no mark means an inactive call. Calls of active or inactive are those of the source.

What all share (assay): NCI-60 one-dose screen, 48 h (100 = growth as untreated, 0 = no growth, -100 = all killed)
Assay [1] relates to DU-145 prostate. The note with it: 10 µM unless noted.
Assay [2] concerns K-562 leukemia. The settings on record: 10 µM unless noted.
Assay [3] relates to MALME-3M melanoma. The note with it: 10 µM unless noted.
Assay [4] has as its system MDA-MB-231 breast. The note with it: 10 µM unless noted.
Assay [5] has as its system RXF 393 renal. The note with it: 10 µM unless noted.
In assay [6] the test system is SF-268 CNS. The note with it: 10 µM unless noted.
Assay [7] deals with SF-295 CNS. The settings on record: 10 µM unless noted.
The test system of assay [8] is SF-539 CNS. The note with it: 10 µM unless noted.
The subject of assay [9] is UACC-257 melanoma. The note with it: 10 µM unless noted.
In assay [10] the test system is M14 melanoma. The note with it: 10 µM unless noted.
Assay [11] deals with HCT-15 colon. The settings on record: 10 µM unless noted.
Assay [12] concerns HT29 colon. The note with it: 10 µM unless noted.
Assay [13] concerns SNB-75 CNS. The settings on record: 10 µM unless noted.
Assay [14] concerns SNB-19 CNS. The note with it: 10 µM unless noted.
In assay [15] the test system is U251 CNS. The settings on record: 10 µM unless noted.
In assay [16] the test system is PC-3 prostate. The note with it: 10 µM unless noted.
Assay [17] deals with SK-MEL-5 melanoma. The settings on record: 10 µM unless noted.
Assay [18] concerns UACC-62 melanoma. The settings on record: 10 µM unless noted.
For assay [19], the system named is LOX IMVI melanoma. The settings on record: 10 µM.
Assay [20] deals with SK-MEL-28 melanoma. The settings on record: 10 µM unless noted.

In the case of `CC[n+]1ccc(Nc2ccc(NC(=O)c3ccc(Nc4cc[n+](CC)c5ccc([N+](=O)[O-])cc45)cc3)cc2)cc1`, the growth in [1] was 91.9%; in assay [2] it was 48.2%; in assay [3] it was 40%; in assay [4] it was 114%; in assay [5] it was 97.9%; in assay [6], 86.1%. The growth in assay [7] is 59.3%; in assay [8] it was 94.5%; in assay [9], 56.2%; in [10] it was 83.7%; in assay [11], 96.2%; in assay [12] it was 57.1%. The growth in assay [13] was 98.4%; in [14], 71.6%; in assay [15], 62.5%; in assay [16], 54.2%; in assay [17], 65.7%; in assay [18], 79.4%. Also, the growth was 85.7% in [19] and 90.3% in assay [20].

Turning to `CC(C)(C)c1ccc(CCO)cc1`, the growth is 114% in assay [1]; 91.3% in [2]; 82.5% in assay [3]; 102% in assay [4]; 117% in assay [5]; 104% in assay [6]. Also, the growth was 88.7% in [7]; 88.6% in assay [8]; 97.2% in assay [9]; 104% in assay [10]; 109% in assay [11]; 110% in assay [12]. The growth in [13] is 96.7%; in [14] it was 95.7%; in assay [15] it was 103%; in [16], 99.8%; in assay [17], 95.6%; in assay [18] it was 89.5%. Further, in assay [19], the growth was 99.5%.

On to `O=C(Nc1ccc(Cl)c(Cl)c1)Nc1ccccc1O`, for which the growth was 118% in assay [1]; 48.7% in assay [2]; 114% in assay [3]; 82.5% in assay [4]; 101% in [5]; 92.9% in assay [6]. The growth is 75.5% in assay [7]; 91.5% in [8]; 78.2% in [9]; 58.4% in assay [10]; 78.5% in assay [11]; 112% in [12]. The growth in assay [13] was 67%; in assay [14], 85.8%; in assay [15], 85.7%; in assay [16], 38.1%; in assay [17] it was 74.5%; in assay [18], 42.8%. The growth in [19] is 70.4%.

In the case of `O=C(O)c1cc2c(s1)C(=O)c1sccc1C2=O`, the growth in assay [1] is -100% (active); in assay [2] it was -1.53% (active); in assay [3], -98.9% (active); in [4] it was 75%; in assay [5], 34.2%; in assay [6], 45.2%. For the same molecule, the growth was 57.4% in [7]; -66.1% (active) in [8]; 48.3% in assay [9]; -96.3% (active) in [10]; -59.3% (active) in assay [11]; 65.8% in assay [12]. Moreover, the growth in [13] was -91.6% (active); in [14], -2.34% (active); in assay [15], 30.4%; in [16], 56.5%; in assay [17], -100% (active); in assay [18] it was 51%. Moreover, the growth in [19] was -72.5% (active).

Regarding `CCCCCCCCCCCCCCCC[N+]1(C)CCCC1c1cccnc1` (configuration not stated), the growth was 52.1% in assay [1]; 36.3% in assay [2]; 64.7% in assay [3]; 30.8% in [4]; 45.3% in [5]; 29.6% in assay [6]. Besides, the growth in assay [7] is 42.2%; in [8] it was 33.3%; in assay [9] it was 75.9%; in assay [10], 17.9%; in assay [11], 77.9%; in assay [12], 15.1%. Moreover, the growth in assay [13] is 37.1%; in [14], 29.1%; in [15], 16.7%; in assay [16], 8.08% (active); in assay [17] it was 43.9%; in [18], 50.6%. In addition, the growth in assay [19] is 49.2%; in assay [20], 97%.

For the molecule `CC1(O)CCCCCC1`, the growth in assay [1] was 106%; in [2] it was 85.3%; in [3] it was 117%; in assay [4], 106%; in assay [5] it was 108%; in [6], 101%. Further, the growth in assay [7] is 98.7%; in assay [8] it was 102%; in assay [9], 101%; in assay [10], 96.2%; in assay [11], 102%; in assay [12], 110%. Moreover, the growth in assay [13] was 86.3%; in [14], 97.6%; in [15] it was 101%; in assay [16], 103%; in [17], 101%; in assay [18] it was 100%. Also, the growth in assay [19] is 94.2%; in assay [20], 106%.

Regarding `Oc1ccc(Br)cc1Sc1cc(Br)ccc1O`, the growth was 76.4% in [1]; 49.2% in assay [2]; 40.9% in assay [3]; 56.7% in [4]; 76.8% in assay [5]; 55.3% in assay [6]. The growth was 98.9% in assay [7]; 45.3% in assay [8]; 52.1% in assay [9]; 39.9% in [10]; 36.6% in [11]; 116% in assay [12]. For the same molecule, the growth in assay [13] was 59.4%; in assay [14], 41.3%; in assay [15], 46.9%; in [16], 65.4%; in assay [17], 2.54% (active); in assay [18], 7.3% (active). The figures for the growth in assay [19] and in assay [20] were 43.6% and 38.9%, respectively.

With `O=[N+]([O-])CC(O)c1ccccc1` (configuration not stated), the growth was 109% in [1]; 99.4% in [2]; 122% in assay [3]; 87.6% in assay [4]; 112% in assay [5]; 100% in [6]. Further, the growth in assay [7] was 113%; in [8] it was 103%; in [9] it was 88.7%; in [10], 97.6%; in assay [11], 96.6%; in assay [12], 113%. Further, the growth in assay [13] is 91.6%; in assay [14], 101%; in assay [15], 98.7%; in assay [16], 94.9%; in assay [17], 103%; in assay [18], 99.1%. In addition, the growth in assay [19] was 84.5%; in assay [20] it was 108%.
